Screening results from PubChem.
aSyn UTR act – Activators via SNCA 5'UTR binding, MLPCN; alpha-synuclein 5'UTR reporter, activators screen; activity score, % (tested at 7.5 µM), hits read low; 7.1% of 300,000 active; in the data active means activity score below about -60%
Large screens that a line does not name were inactive. The list is a sample of the results.

Cc1ccc2nc(-c3ccc(NC(=O)CSCC(=O)O)cc3)sc2c1	aSyn UTR act -197
CCS/C(N)=N/N=C/c1cc(C)ccc1O	aSyn UTR act -82.2
O=C1C(Cl)=C(Nc2cccc(O)c2)C(=O)N1Cc1ccccc1	aSyn UTR act -69
O=C(NNC1=Nc2ccccc2SC1)c1ccc(Cl)cc1	none
CCN(CC)CCN(C(=O)/C=C/c1cccs1)c1nc2ccc(C)cc2s1	aSyn UTR act -79
Cn1ccsc1=NC(=O)c1ccc(S(C)(=O)=O)cc1	aSyn UTR act -62
COc1ccc(/C=C2\SC(=S)N(Cc3cccnc3)C2=O)cc1C	aSyn UTR act -127
COc1cc(/C=C(/C#N)c2nc3ccccc3[nH]2)ccc1OC(=O)c1ccco1	aSyn UTR act -114
Cc1ccccc1C(=O)Nc1ccc(N2CCCC2)cc1	aSyn UTR act -153.5
CCOC(=O)c1[nH]c2c(c1C)C(=O)CC(c1ccc(F)cc1)C2 (centres undefined)	none
Cc1cccc(C(=O)N2CCc3cc(-c4csc(NC(=O)CN5CCCC5)n4)ccc32)c1	aSyn UTR act -74
CC[n+]1c(/C=C/c2ccc(OC(C)=O)c(OC)c2)ccc2ccccc21	aSyn UTR act -72
Cc1ccccc1-c1noc(-c2cccs2)n1	aSyn UTR act -251
COc1cc2sc(NC(=O)c3ccco3)nc2cc1Cl	aSyn UTR act -189
COc1cccc(NC(=O)COc2ccc3c(c2)CCC3)c1	aSyn UTR act -65
CC(C)(C)c1ccc(OC(=O)N2CCOCC2)cc1	aSyn UTR act -111
C/C(=N\OCc1ccc(C#N)cc1)c1ccccc1	aSyn UTR act -120
N#C/C(=C\c1ccc(N2CCCC2)c([N+](=O)[O-])c1)c1nc2ccccc2[nH]1	aSyn UTR act -79.6
O=C(NCCc1ccccc1)c1nccc2ccccc12	aSyn UTR act -111
C=CCNc1nc(-c2ccc3c(c2)OCCO3)cs1	aSyn UTR act -133.7
O=[N+]([O-])c1ccc(/C=C/c2ccc3cccc([N+](=O)[O-])c3n2)cc1	aSyn UTR act -92
NC(=Nc1ccc(Br)cc1)c1ccccc1	aSyn UTR act -75.2
Brc1cccc(-c2nc(-c3ccncc3)no2)c1	aSyn UTR act -100
CNC(=O)c1c(NC(=O)c2cccc(C)c2)sc2c1CCC2	aSyn UTR act -213.4
CCOC(=O)c1cc(-c2ccccc2)sc1NC(=O)COC(=O)c1cccc(S(N)(=O)=O)c1	none
O=C(N/N=C/c1cccc([N+](=O)[O-])c1)c1ccc2c(c1)OCCO2	aSyn UTR act -126
Cc1ccc2c(c1)OC(c1ccc3c(c1)OCCO3)CC2=O (centres undefined)	aSyn UTR act -151.0
CC(=O)c1c(C)nc(Nc2nc3ccccc3s2)nc1C	aSyn UTR act -82.8
Nc1c(C(=O)c2ccc(Br)s2)oc2ccccc12	aSyn UTR act -149
O=[N+]([O-])c1cc(Br)cc(C=Nc2ccc3c(c2)OCO3)c1O	aSyn UTR act -89
CN(C(=O)c1ccco1)c1nc(-c2ccc(Cl)cc2)cs1	aSyn UTR act -140
COc1ccc2nc(NC(=O)C3CCN(C(=O)c4ccco4)CC3)sc2c1	aSyn UTR act -73
Cc1ccc2nc(Cc3ccc(N)cc3)[nH]c2c1	aSyn UTR act -89.8
Cc1occc1C(=O)NCCc1ccc(Cl)cc1	aSyn UTR act -125
N#C/C(=N\Nc1ccccc1)C(=N)N1CCCCCC1	aSyn UTR act -171
CCC(=O)N1CCN(c2ccc(NC(=O)c3ccc([N+](=O)[O-])o3)cc2)CC1	none
C=CCN=c1scc(-c2ccccc2)n1/N=C/c1ccccn1	aSyn UTR act -68
CCCOc1ccccc1/C=C(\C#N)C(=O)Nc1cccnc1	aSyn UTR act -85
O=C(NCC1CCCO1)C(=O)c1c[nH]c2ccccc12 (centres undefined)	aSyn UTR act -72.9
O=C(Nc1nc(-c2ccc3c(c2)OCCO3)cs1)c1ccco1	aSyn UTR act -76.5
O=C(NCCCCCCNC(=O)c1ccc(Br)s1)c1ccc(Br)s1	aSyn UTR act -108
O=C(CN1CCCCC1)Nc1nc(-c2ccc(Cl)cc2)cs1	aSyn UTR act -74
CCc1ccc(NC(=O)Cc2ccc(OC)cc2)cc1	aSyn UTR act -67.1
COCCCN=C(c1ccco1)n1c(=S)nc(-c2ccco2)n(CCCOC)c1=S	aSyn UTR act -88
O=C(Oc1ccc(-c2cnc3ccccc3n2)cc1)c1cccc([N+](=O)[O-])c1	aSyn UTR act -183
Cc1cccc(C(=O)N=c2sccn2C)c1[N+](=O)[O-]	aSyn UTR act -133
COCCCn1c(SCC(=O)Nc2ccc(C(C)=O)cc2)nc2ccccc2c1=O	aSyn UTR act -84
CCn1c(C)cc(O)c(C(=O)Nc2cccc(Cl)c2)c1=O	aSyn UTR act -95.6
C/C(=N\Nc1nc2c(s1)CCCC2)c1ccc(Cl)cc1	aSyn UTR act -100
COCc1ccc(C(=O)N(C)CC2CCCN(CCc3ccc(OC)cc3)C2)o1 (centres undefined)	aSyn UTR act -123
Cn1cccc1/C=C1\Cc2ccccc2C1=O	aSyn UTR act -142
O=C(CNc1ccccc1)Nc1ccc(F)cc1	aSyn UTR act -118
CCOc1ccc(-c2ccc(SCC(=O)N3CCN(c4ccccc4)CC3)nn2)cc1	aSyn UTR act -69
CCS(=O)(=O)c1ccc(N=Nc2ccc(O)c3ncccc23)c(OC)c1	none
Clc1ccc2nc(-c3ccc(Cl)nc3)[nH]c2c1	aSyn UTR act -293.5
Oc1ccc(-c2csc(Nc3ccccn3)n2)cc1	aSyn UTR act -163
COc1ccc(-c2csc(NC(=O)c3ccccc3F)c2C(=O)O)cc1	aSyn UTR act -89.5
C/C(=N\NC(=O)c1ccc(F)cc1)c1ccc(NC(=O)Cc2ccccc2)cc1	aSyn UTR act -75
Cc1ccc(NC(=O)Nc2ccc(F)c(Cl)c2)cc1	aSyn UTR act -165
O=C(Nc1ccc2oc(=O)ccc2c1)c1ccc2ccccc2c1	aSyn UTR act -67
Cc1ccc(C(=O)/C=C/c2c[nH]c3ccccc23)cc1	aSyn UTR act -237.2
Cn1ncc(Cl)c1C(=O)Nc1ccc2c(c1)CCC2	aSyn UTR act -138.1
Cn1c(SCc2ccc3c(c2)OCO3)nnc1-c1ccccc1	aSyn UTR act -80.0
CC(C)C(=O)NC(c1ccco1)c1ccc2cccnc2c1O (centres undefined)	none
O=C(CSc1ccccc1)Nc1ccc2c(c1)OCCO2	aSyn UTR act -63.5
CCCc1nn(C)c(C(=O)Nc2cccc(C)c2)c1Cl	aSyn UTR act -123
CCOC(=O)c1sc(-c2ccccc2)cc1N	aSyn UTR act -116
CNc1ccc(/C=C/C(=O)c2ccc3c(c2)OCCO3)cc1[N+](=O)[O-]	aSyn UTR act -64.3
Cc1cnc(C(=O)Nc2ccc3c(c2)CCC3)cn1	aSyn UTR act -136
O=c1c(-c2ccc(O)cc2)coc2cc(O)cc(O)c12	aSyn UTR act -99.2
COC(=O)[C@@H]1Cc2c([nH]c3ccccc23)C(C)(C)N1C(=O)CCl	none
CCN(CC)c1ccc(/C=N/NC(=O)c2ccoc2C)cc1	aSyn UTR act -95
COc1c(OC(C)=O)ccc(/C=C/c2ccc3ccccc3n2)c1[N+](=O)[O-]	aSyn UTR act -209
O=C(CCCc1nc(-c2ccccc2Cl)no1)NC1CCCC1	none
C/C(=N/NC(=O)c1ccc(C)s1)c1ccncc1	aSyn UTR act -87
